Source: PubChem BioAssay AID1259418 (Broad Institute, 2018)
About 840 (25%) of roughly 3,400 compounds were called active. Inconclusive results (about 11%) are left out.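 How the source made its calls: active means fitted half-maximal concentration of signal decrease at or below twice the sample's top tested concentration; inconclusive means flat curve between -70 and -30 percent, or poor fit; inactive means flat within 30 percent, signal rise, or potency above limit.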 The list is a sample of the results. Entries with a potency or affinity are not part of this list.

assay: inhibitors of Toxoplasma growth in IFN-γ-primed HeLa – cell-based, ME49Luc, luciferase, 72 h, dose response (AID 1259418); details: T. gondii ME49Luc in IFN-y HeLa, stronger effect = lower value, -100% = high-dose IFN-γ control wells; at 19.5 µM unless noted

SMILES	max activity
CCOc1ccc(-c2nc(CN3CCN(C(=O)Nc4cc(C)ccc4C)CC3)c(C)o2)cc1	-22.4% (inactive)
Cc1nc(OCC(=O)Nc2ccccc2Cl)c2ccccc2n1	28.8% [at 0.35 µM] (inactive)
CCc1nc(OCC(=O)Nc2cc(OC)cc(OC)c2)c2ccccc2n1	14.7% [at 0.68 µM] (inactive)
COc1ccc(-c2nc(Cn3nnc(-c4nc(-c5cccnc5)no4)c3C)c(C)o2)cc1	6.33% [at 5 µM] (inactive)
Cc1nc(OCC(=O)Nc2cccc(C)c2C)c2ccccc2n1	9.02% [at 0.16 µM] (inactive)
Cc1nc(CCNC(=O)[C@H]2CCCN2S(=O)(=O)c2ccc(C)c(C)c2)cs1	15.2% [at 10 µM] (inactive)
Cc1nc(CCNC(=O)[C@H]2CCCN2S(=O)(=O)c2ccccc2C)cs1	12.4% [at 10 µM] (inactive)
O=C(NCCc1csc(-c2ccccc2)n1)[C@H]1CCCN1S(=O)(=O)c1cccc(F)c1	-25.4% [at 1.35 µM] (inactive)
Cc1c(S(=O)(=O)N2CCC[C@@H]2C(=O)NCCc2csc(-c3ccccc3)n2)cnn1C(F)F	5.67% [at 2.6 µM] (inactive)
Cc1nc(CCNC(=O)[C@H]2CCCN2S(=O)(=O)c2ccc(F)cc2)cs1	18.1% [at 1.35 µM] (inactive)
Cc1nc(CCNC(=O)[C@H]2CCCN2S(=O)(=O)c2ccc(Cl)cc2)cs1	23.5% [at 0.16 µM] (inactive)
Cc1ccc(S(=O)(=O)N2CCC[C@@H]2C(=O)NCCc2csc(C)n2)cc1	7.86% [at 10 µM] (inactive)
CCc1ccc(S(=O)(=O)N2CCc3nc(-c4cccc(OC)c4)sc3C2)cc1	-5.58% [at 5 µM] (inactive)
Cc1cccc(-n2ncc3c(NC4CCCCCCCCCCC4)ncnc32)c1	22.5% [at 10 µM] (inactive)
CCOC(=O)c1cccc(NC(=O)Nc2ccc(-c3nc(-c4ccccc4)co3)cc2)c1	14.5% [at 0.16 µM] (inactive)
COc1ccccc1-c1nc(Cn2nnc(-c3nc(-c4ccc(F)cc4)no3)c2C)c(C)o1	9.82% [at 0.16 µM] (inactive)
CS(=O)(=O)N1CCO[C@@H]2CN(C(=O)Cc3ccccn3)CC[C@H]2C1	-7.92% [at 0.3 µM] (inactive)
COc1ccc(-c2nc(Cn3nnc(-c4nc(-c5ccc(OC(C)C)cc5)no4)c3C)c(C)o2)cc1	11.3% [at 0.35 µM] (inactive)
COc1cccc(NC(=O)Nc2ccc(-c3nc(-c4cccc(Br)c4)co3)cc2)c1	13.3% (inactive)
Cc1ccc(C(=O)Nc2c(C(=O)N3CCCC3)[nH]c3ccc(C)cc23)cc1	49.7% [at 10 µM] (inactive)
CCC(C)NC(=O)Cn1c(=O)c(S(=O)(=O)c2ccccc2)cc2cc(C)ccc21 (stereo not drawn)	-4.98% [at 10 µM] (inactive)
Cc1cc(C)c(S(=O)(=O)N2CCC[C@@H]2C(=O)NCCc2csc(-c3ccccc3)n2)cc1C	-22.5% (inactive)
CC(C)(C)c1ccc(S(=O)(=O)N2CCC[C@@H]2C(=O)NCCc2csc(-c3ccccc3)n2)cc1	-14.7% [at 0.16 µM] (inactive)
O=C(NCCc1csc(-c2ccccc2)n1)[C@H]1CCCN1S(=O)(=O)c1cccc(Cl)c1	-25.7% (inactive)
CCc1ccc(S(=O)(=O)N2CCC[C@@H]2C(=O)NCCc2csc(C)n2)cc1	-9.49% [at 0.35 µM] (inactive)
Cc1cc(C)cc(C(=O)N2CCC[C@@H]2C(=O)NCCc2csc(-c3ccccc3)n2)c1	-12.7% (inactive)
Cc1nc(CCNC(=O)[C@H]2CCCN2S(=O)(=O)c2ccc(Cl)s2)cs1	12.6% [at 0.16 µM] (inactive)

SMILES	max activity
COc1ccc(CNC(=O)Nc2ccc(-c3nc(-c4ccc(C)cc4C)co3)cc2)cc1	20.3% [at 1.35 µM] (inactive)
Cc1oc(-c2ccccc2)nc1CSc1nc2c(c(=O)[nH]1)CN(Cc1ccc(F)cc1)CC2	22.6% [at 0.35 µM] (inactive)
Cc1ccc(-c2coc(-c3ccc(NC(=O)C4CCCCC4)cc3)n2)cc1	55.5% (inactive)
Cc1ccc(-c2coc(-c3ccc(NC(=O)c4cccc(C)c4)cc3)n2)cc1	70.3% [at 10 µM] (inactive)
Cc1ccc(-c2nc(Cn3nnc(-c4nc(-c5ccccc5Br)no4)c3C)c(C)o2)cc1	-6.98% [at 5 µM] (inactive)
Cc1ccccc1C(=O)N1CSC[C@@H]1C(=O)NCCc1csc(-c2ccccc2)n1	-16.3% (inactive)
COc1ccccc1-c1noc(C2CCCN2C(=O)Cc2c[nH]c3ccccc23)n1 (stereo not drawn)	-7.96% [at 0.35 µM] (inactive)
COc1ccccc1-c1noc(C2CCCN2C(=O)c2ccc3cc[nH]c3c2)n1 (stereo not drawn)	14.5% [at 10 µM] (inactive)
CCn1nccc1C(=O)Nc1ccc2c(c1)CCC(=O)N2C	24.4% (inactive)
COC[C@@H]1CN(CC2CC2)C[C@@]12CCN(CCc1ccccc1)C2	-8.78% [at 2.6 µM] (inactive)
CCOC(=O)CSc1nc(NCc2ccc(Cl)cc2)c2ccccc2n1	29.6% (inactive)
CCOC(=O)C1CCN(c2nc(-c3ccc(Cl)cc3)nc3ccccc23)CC1	17% [at 0.35 µM] (inactive)
O=C(Cn1c(=O)c(S(=O)(=O)c2ccccc2)cc2ccccc21)NCc1ccccc1	-8.55% [at 2.6 µM] (inactive)
c1ccc(-c2ccc([C@H]3[C@H]4CNC[C@@H]3N4Cc3cc(-c4ccccc4)on3)cc2)cc1	49.3% [at 10 µM] (inactive)
O=C(NC1CCCC1)N1[C@@H]2CNC[C@H]1C2c1ccc(-c2cccnc2)cc1 (stereo partly drawn)	19.4% (inactive)
Cc1ccc2c(c1)cc(S(=O)(=O)c1ccccc1)c(=O)n2CC(=O)NC(C)C	-9.24% [at 0.16 µM] (inactive)
O=C(Nc1ccc(-c2nc(-c3cccc(Br)c3)co2)cc1)Nc1ccccc1F	6.98% (inactive)
COc1ccccc1-c1nc(Cn2nnc(-c3nc(-c4cccnc4)no3)c2C)c(C)o1	10.3% [at 0.16 µM] (inactive)
O=C(CC1CCCC1)N1CCC2(CC1)Nc1ccc(Cl)cc1-n1cccc12	-10.7% [at 0.16 µM] (inactive)
Cc1ccc2c(c1C)-n1cccc1C1(CCN(C(=O)C3CCCCC3)CC1)N2	-20.8% [at 0.16 µM] (inactive)
CC(C)C(=O)N1CCC2(CC1)Nc1ccc(Cl)cc1-n1cccc12	15.6% [at 0.68 µM] (inactive)
O=C(c1ccc(Cl)cc1)N1CCC2(CC1)Nc1ccc(Cl)cc1-n1cccc12	-6.42% [at 0.35 µM] (inactive)
CCC(CC)C(=O)N1CCC2(CC1)Nc1ccc(Cl)cc1-n1cccc12	9.15% [at 0.68 µM] (inactive)
COc1ccc(CC(=O)N2CCC3(CC2)Nc2ccc(Cl)cc2-n2cccc23)cc1	5.66% [at 2.6 µM] (inactive)
Cc1ccc(C(=O)N2CCC3(CC2)Nc2ccc(Cl)cc2-n2cccc23)cc1	8.29% [at 0.35 µM] (inactive)
O=C(CC1CCCCC1)N1CCC2(CC1)Nc1ccc(Cl)cc1-n1cccc12	7.76% [at 0.35 µM] (inactive)
